# Measured values as given in PubChem BioAssay AID1851 (National Center for Advancing Translational Sciences (NCATS), 2009).
# “And” between values parts separate entries of the source, which are not always exact repeats. Equal entries are not always repeated. Screen size: about 16,000 compounds; about 2,600 (16%) were called active. About 20% were inconclusive and are not listed. The call rests on the fitted dose curve; in most records, active means well fitted curve in the direction sought with a large enough effect; inconclusive means small, poorly fitted or top-dose-only effect, or effect the other way; inactive means no such curve, though single readings can be large or run the other way. The list is a sample of the results.
# Target: Cytochrome P450 2D6 (Homo sapiens) (UniProt P10635)
# Sequence (P10635 whole entry, looked up): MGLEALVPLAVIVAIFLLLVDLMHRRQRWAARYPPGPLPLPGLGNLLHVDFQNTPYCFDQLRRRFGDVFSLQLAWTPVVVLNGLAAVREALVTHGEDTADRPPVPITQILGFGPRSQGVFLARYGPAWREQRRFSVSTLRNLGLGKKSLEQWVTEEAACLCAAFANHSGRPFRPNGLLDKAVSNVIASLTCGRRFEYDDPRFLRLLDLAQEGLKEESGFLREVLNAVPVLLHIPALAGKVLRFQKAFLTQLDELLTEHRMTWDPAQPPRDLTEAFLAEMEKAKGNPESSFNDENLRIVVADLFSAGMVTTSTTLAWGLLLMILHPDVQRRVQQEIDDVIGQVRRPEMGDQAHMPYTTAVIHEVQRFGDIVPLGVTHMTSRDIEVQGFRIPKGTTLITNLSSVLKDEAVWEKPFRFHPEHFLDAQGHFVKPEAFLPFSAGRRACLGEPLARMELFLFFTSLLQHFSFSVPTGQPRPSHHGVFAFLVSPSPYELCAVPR
# Experiment: Cytochrome panel assay with activity outcomes
# Settings: recombinant CYP, pro-luciferin dealkylation, luminescence, p450-cyp2d6; series mostly up to 57.1 µM
# On the % scale 0 is the no-effect control and ±100 the full control effect.
Structure (SMILES),"activity, negative = inhibition",AC50
NCCCCCCNS(=O)(=O)c1cccc2c(Cl)cccc12,,12.6 µM (active)
COc1cc2nncc(SCc3ccc(Cl)c(Cl)c3)c2cc1OC,1.56% [at 11.4 µM] (inactive),
CN(C)C[C@H]1CCC[C@@H](CN(C)C)C1=O,-1.21% [at 11.4 µM] (inactive),
NCCS,,inactive
N[C@@H](CO)C(=O)O,,inactive
COc1ccccc1NC(=O)Nc1nnc(-c2ccco2)s1,,inactive
NS(=O)(=O)c1ccc(N=Nc2nc3[nH]c(=O)[nH]c(=O)c3[nH]2)cc1,15.1% [at 11.4 µM] (inactive),
COc1ccccc1N1CCN(C[C@@H](O)COc2cccc3ccccc23)CC1,,794 nM (active) and 316 nM (active) and 126 nM (active)
Cn1cc(/C=N/n2cnc3scc(-c4ccccc4)c3c2=O)c2ccccc21,,inactive
CN1[C@@H](CC(=O)c2ccccc2)CCC[C@@H]1C[C@@H](O)c1ccccc1,,0.251 µM (active)
Cc1ccc(OCC(O)Cn2c3ccccc3c3ccccc32)cc1 (stereo unspecified),,6.31 µM (active)
Cc1ccccc1-n1ncc2c(SCC(=O)N3c4ccccc4CC3C)ncnc21 (stereo unspecified),,inactive
O=c1nc2ccccc2c2n1C[C@H](CN1CCN(c3ccccc3)CC1)N2,,inactive
N=C(C[C@@H](O)COc1ccccc1-c1ccccc1)N1CCCCC1,,31.6 µM (active)
CCCCOc1ccccc1N,,inactive
O=C(O)c1ccccc1N[C@H](c1ccccc1)c1ccc2cccnc2c1O,-6.89% [at 11.4 µM] (inactive),
O=C(Nc1ccccc1)[C@@]12C[C@@H]1/C(=N/O)c1ccccc1O2,,inactive
Cn1c(-c2ccc(CN3CCCCC3)o2)nc2ccccc21,,inactive
CCOC(=O)CCN1C(=O)[C@H]2[C@H]3[C@H](O)[C@H](O)C/C(=N/OC[C@@H](O)COCc4ccco4)[C@@H]3CC[C@@H]2C1=O,7.94% [at 11.4 µM] (inactive),
C=C(CC1([C@@H](NP(=O)(c2ccccc2)c2ccccc2)[C@H]2C[C@@H]2CCCC)CC1)c1ccccc1,,inactive
O=c1cc(N2CCN(c3ccccc3)CC2)[nH]c(=O)n1C1CCCCC1,,inactive
Fc1ccc(-c2cnc(-c3cccs3)o2)cc1,,28.2 µM (active)
Cc1nnsc1SC(C)C(=O)O (stereo unspecified),,inactive
Cc1ccccc1-c1nccc(NCc2cccs2)n1,,2.51 µM (active)
NC(=NCc1ccccc1)NC(=O)c1nc(Cl)c(N)nc1N,,15.8 µM (active) and 5.01 µM (active)
Oc1ccc(CNCc2ccccc2)c2cccnc12,,1.58 µM (active)

Structure (SMILES),"activity, negative = inhibition",AC50
COC(=O)Nc1nc2ccc(C(=O)c3ccccc3)cc2[nH]1,-2.39% [at 25.6 µM] (inactive),
Cn1ccnc1C[C@@](C)(O)c1ccccc1,-12.1% [at 11.4 µM] (inactive),
Cc1cccc(N(C)C(=S)Oc2ccc3ccccc3c2)c1,,inactive
Cn1c(CCC(=O)Nc2ccc(N3CCOCC3)cc2)nc(=O)c2ccccc21,,inactive
NS(=O)(=O)c1ccc(N=Nc2cc3ccccc3c(C(=O)O)c2O)cc1,4.38% [at 11.4 µM] (inactive),
CON(C)C(=O)c1nnc2c(n1)[nH]c1ccccc12,-2.74% [at 11.4 µM] (inactive),
CN(C)c1ccc(-c2nccc(Nc3ccc(F)cc3)n2)cc1,,20 µM (active)
CN(C)CC/C=C1\c2ccccc2Sc2ccc(Cl)cc21,,2.51 µM (active)
Cc1nnc(-c2cnn(-c3ccccc3)c2N)n1Cc1ccccc1,,inactive
O=C(c1sc2ccccc2c1Cl)N1CCN(c2ccc(F)cc2)CC1,,inactive
O=C(O)[C@@H]1[C@@H]2C[C@@H]3[C@@H](OC(=O)[C@@H]31)[C@H]2Br,0.593% [at 11.4 µM] (inactive),
Cn1c(=O)c2[nH]cnc2n(C)c1=O,,inactive
COc1ccccc1S(=O)(=O)Nc1ccc(-c2nnc3n2CCCCC3)cc1,,inactive
Cc1noc(C)c1C(=O)N1CCC[C@@]2(CCN(C(=O)Nc3cccc(F)c3)C2)C1,,inactive
Cc1ccc(NC(=O)C2CCN(S(C)(=O)=O)CC2)cc1,,inactive
COC(=O)C1CCN(CC(=O)Nc2sc3c(c2C#N)CCC3)CC1,,1.12 µM (active)
Cc1cnc(CNc2nc(-c3ccc(C(=O)N(C)C)cc3)nc3ccccc23)cn1,,inactive
CC(=O)N1CCC2(CC1)CN(c1ccccc1)C2,,inactive
Cc1cccc(C(=O)NN(C)c2nc(-c3ccccc3)nnc2C(F)(F)F)c1,,inactive
O=C(Cc1ccccc1)NC(NCCc1ccccc1)C(Cl)(Cl)Cl (stereo unspecified),,14.1 µM (active)
O=C(O)CN(CCN(CC(=O)O)CC(=O)O)CC(=O)O.[Cu],2.44% [at 11.4 µM] (inactive),
C#CCSc1nncn1C(=O)/C=C/c1ccccc1,,inactive
CC(C)(C)C(=O)N1CCN(c2ccc([N+](=O)[O-])c(NCC3CCCO3)c2)CC1 (stereo unspecified),,inactive
CCOC(=O)N/N=C1/C[C@@H](O)[C@@H](O)[C@@H]2[C@@H]3C(=O)N(Cc4ccc5c(c4)OCO5)C(=O)[C@H]3CC[C@H]12,-9.22% [at 11.4 µM] (inactive),
CCSC(N)=Nc1ccc(C(F)(F)F)cc1,,inactive
O=C(NC(C(=O)c1ccccc1)n1cnccc1=O)c1ccccc1 (stereo unspecified),,inactive

Structure (SMILES),"activity, negative = inhibition",AC50
Cc1ncsc1C(=O)N1N=C2/C(=C/c3ccccc3)CCCC2C1c1ccccc1 (stereo unspecified),,inactive
CC1=CC(=O)N(c2cccc(C(F)(F)F)c2)C1c1ccc(Cl)cc1 (stereo unspecified),,2.51 µM (active)
CCN=C(N)CSS(=O)(=O)O,-8.26% [at 11.4 µM] (inactive),
COc1ccc(C(=O)O/N=C/c2ccc(S(=O)c3ccc(Cl)cc3)nc2)cc1 (stereo unspecified),,inactive
Cc1cc(NC(=O)CSc2nc3ccsc3c(=O)n2Cc2ccccn2)n[nH]1,,inactive
C=CCSc1nc2c(sc3nc(C)cc(C)c32)c(=O)[nH]1,,inactive
CN1CCN(CC(O)c2ccccc2)CC1 (stereo unspecified),,inactive
CC(=O)N1CCC2(CC1)CN(C(c1ccccc1)c1ccccc1)C2,,inactive
CC(C)/C(=N/[N+](C)(C)C)c1ccccc1,6.75% [at 11.4 µM] (inactive),
O=P(O)(COc1ccccc1)COc1ccccc1,,inactive
NCCCCCc1nnc(SCc2ccc(Cl)cc2Cl)o1,,1.41 µM (active)
O=C(c1cc(C(F)(F)F)cc(C(F)(F)F)c1)N1CCC2(CC1)CCN(c1ccncc1)CC2,,15.8 µM (active)
COCCn1c(=O)c(-c2cn(C)c3ccccc23)nc2cncnc21,,inactive
CN(C)c1ccc(-c2cncnc2N(C)Cc2ccco2)cc1,,12.6 µM (active)
CC(=O)NCCNc1cc(-c2ccccc2CN(C)C)ncn1,,inactive
O=S(=O)(/N=C(/Nc1ccccn1)c1ccccc1)c1ccc(Cl)cc1,,inactive
COC(=O)C1=C(CSc2nncn2C)NC(=O)NC1c1ccc(F)cc1 (stereo unspecified),,inactive
C[C@@H](C(=O)O)[C@@H]1C[C@@]1(C)[C@@H](NC(=O)OCc1ccccc1)c1ccccc1,,inactive
CC1(C)O[C@@H]2C[C@H]3[C@H]4C[C@H](F)C5=CC(=O)CC[C@]5(C)[C@@H]4[C@H](O)C[C@]3(C)[C@]2(C(=O)CO)O1,,inactive
CCNc1ncc2nc(C)c(=O)n(C3CC3)c2n1,,inactive
Cc1ccc(SCCNC(=O)c2ccccc2)cc1,,inactive
CC(=C\C(=O)O)/C(=C/c1ccccc1)C(=O)O,,inactive
COC(=O)c1c(NC(=O)C(C)(C)C)sc2c1C(C(=O)OC)CC2 (stereo unspecified),,inactive
CCOc1cc(CC(=O)N[C@@H](CC(C)C)c2ccccc2N2CCCCC2)ccc1C(=O)O,,inactive
CCCC(=O)Nc1cc(-c2cn3cccnc3n2)ccc1OC,,inactive
O=C(Cn1cnc2ccccc2c1=O)Nc1nnc(SCc2ccccc2)s1,,inactive

Structure (SMILES),"activity, negative = inhibition",AC50
Cc1ccc(CS(=O)(=O)CCC(=O)NCCCOC(C)C)cc1,,inactive
Cc1oc(-c2ccccc2)cc1C(=O)Nc1ccc(N(C)C)cc1,,7.94 µM (active)
CCc1c(O)nc(SCC(=O)NC(C)(C)C)n(-c2ccccc2)c1=O,,inactive
CCN(CC)C(=O)CSc1nnc(-c2cc3ccccc3cc2O)n1CC,,inactive
Cc1ccc(N=Cc2nc(/C=C/c3cccc([N+](=O)[O-])c3)oc2O)cc1,,inactive
O=C1CC(N(O)C2CC(=O)N(Cc3ccccc3)C2=O)C(=O)N1Cc1ccccc1 (stereo unspecified),,inactive
C#CCCCO/N=C1/C[C@@H](O)[C@@H](O)[C@@H]2[C@H]3C(=O)N(c4ccc(F)cc4F)C(=O)[C@@H]3CC[C@H]12,-3.2% [at 11.4 µM] (inactive),
COc1ccc(/C=C(/C(=O)Nc2ccccc2C(=O)NC(C)C)c2ccccc2)cc1,,inactive
Clc1ccc(N2CCCCCC2)nn1,,inactive
CCOc1ccc(-n2c(SCC(=O)Nc3ccccc3C)n[nH]c2=O)cc1,,inactive
COC(=O)N1CCC2(CC1)CCN(c1ncccn1)CC2,,inactive
CC(N)=NCc1cccc(CN)c1,,inactive
COc1ccc(C(=O)N2CCC3(CCN(Cc4cc(C(F)(F)F)cc(C(F)(F)F)c4)CC3)CC2)cc1,,inactive
CCCCCCCCCCCCCCC[C@@H](O)[C@@H](N)CO,,7.94 µM (active)
CCCc1c(OCCCOc2ccc(OCC(=O)O)cc2)ccc(CC=O)c1O,,inactive
C=CCc1ccccc1OC[C@H](O)CNC(C)C,,6.31 µM (active)
C[C@@](N)(Cc1ccc(O)c(O)c1)C(=O)O,,inactive
c1ccc(-c2nc3ccccn3c2NCc2ccc3c(c2)OCO3)cc1,,3.98 µM (active)
O=C(Cc1ccccc1)N/N=C/c1ccccc1OCc1ccc(Cl)cc1,,inactive
Cc1cc(OCC(F)(F)C(F)(F)C(F)(F)C(F)(F)C(F)(F)C(F)F)nc(N)n1,,inactive
O=c1ccc2cc(O)c(O)cc2o1,-4.53% [at 25.6 µM] (inactive),
Cc1cccc(C)c1NC(=O)[C@H](C)N,,inactive
NC(=O)c1cc[n+](CC2=C(C(=O)O)N3C(=O)[C@@H](NC(=O)[C@H](c4ccccc4)S(=O)(=O)[O-])[C@@H]3SC2)cc1,,inactive
